# RORgamma inh – inhibitors of mouse ROR gamma transcriptional activity. P51450. Drosophila S2 Gal4-RORgamma UAS-luciferase reporter, 20 h. Potency, µM (series often up to 53.6 µM), without a hit: top-dose activity change, negative = inhibition, usual class: inhibitors. 310,000 tested, 5.4% active. AID 2551; also: potency is read from the fitted curve at half-maximal effect; nearly all actives have a fitted effect of over 60% in size
# Target sequence (P51450 whole entry, looked up, the tested form may be a part): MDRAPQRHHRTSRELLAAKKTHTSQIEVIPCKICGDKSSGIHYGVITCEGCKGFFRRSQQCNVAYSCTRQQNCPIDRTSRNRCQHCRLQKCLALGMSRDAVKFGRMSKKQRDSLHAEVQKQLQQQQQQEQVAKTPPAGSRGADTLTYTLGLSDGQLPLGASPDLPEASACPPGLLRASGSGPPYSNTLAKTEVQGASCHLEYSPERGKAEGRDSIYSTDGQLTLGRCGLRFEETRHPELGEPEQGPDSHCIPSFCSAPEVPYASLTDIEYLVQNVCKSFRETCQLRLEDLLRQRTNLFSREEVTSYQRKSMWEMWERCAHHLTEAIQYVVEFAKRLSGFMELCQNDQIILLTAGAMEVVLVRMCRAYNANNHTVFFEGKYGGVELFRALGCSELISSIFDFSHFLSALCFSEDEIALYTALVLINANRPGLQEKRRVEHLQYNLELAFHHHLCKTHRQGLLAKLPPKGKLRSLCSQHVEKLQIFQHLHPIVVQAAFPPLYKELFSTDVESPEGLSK
#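 ROR gamma transcriptional activity was tracked as Gal4-UAS luciferase output in stably transfected Drosophila Schneider cells, with compound added 1 hr before 700 uM copper sulfate induction and a 20 hr ambient-temperature incubation.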
# ELG1 repair inh – inhibitors of ELG1-dependent DNA repair in HEK293T cells. AID 504467. Potency, µM (doses to about 46.1 µM), for inactives: at the top dose activity change, negative = inhibition, hits mostly inhibitors. HEK293T ELG1-luciferase reporter, luminescence, 16 h; DNA damage induced by 5-fluorouridine. 330,000 tested, 2.3% active; also: potency is read from the fitted curve at half-maximal effect; nearly all actives have a fitted effect of over 55% in size
#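 Step one: seed 2,000 cells per well. Step two: pin-transfer compound or DMSO alongside 5-fluorouridine. Step three: incubate 16 hr, 37 °C, 5% CO2. Step four: add ONE-Glo, wait 30 min, read luminescence.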
# TDP1 cell CPT – DT40-hTDP1 cell growth loss with CPT. chicken DT40 Tdp1-/-;hTDP1 cells + 20 nM CPT, ATP luminescence, 48 h. Potency, µM (highest dose often 46.2 µM), for inactives: at the highest dose activity change, negative = growth inhibition, most hits filed as inhibitors. 420,000 tested, 12% active; also: potency is read from the fitted curve at half-maximal effect; nearly all actives have a fitted effect of over 55% in size
#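 Chicken DT40 Tdp1-/- cells complemented with human TDP1, 400 cells/well, exposed to compounds plus 20 nM camptothecin for at least 48 h at 37 C; viability read as ATP content by CellTiter-Glo luminescence.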
# IL1B secr inh – blocks inflammasome-driven IL-1 beta release; THP-1 LPS/ATP IL-1B secretion, AlphaLISA, 16 h; hits give low values; activity change, % at 57.5 µM; 360,000 tested, 4.7% active; in the data active = activity change below about -50%; inconclusive = mostly about -30% to -49%
#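 Secreted IL-1B measured by AlphaLISA bead assay after 16 h compound exposure of THP-1 cells; compounds (final up to 57.5 uM) added 1 h before LPS (250 ng/mL) and ATP (1.25 mM) stimulation; lower signal means less secretion.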
# Gal4-VP16 FLuc – counter-screen for ROR gamma inhibitors: Gal4-VP16 reporter; Drosophila S2 Gal4-VP16 UAS-luciferase, luminescence, 20 h; Potency, µM (doses to about 53.6 µM), without a hit: top-dose activity, negative = inhibition, usual class: inhibitors; 310,000 tested, 3.5% active; AID 2546;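 also: Gal4-VP16 expression switched on by copper sulfate through the metallothionein promoter; potency is read from the fitted curve at half-maximal effect; nearly all actives have a fitted effect of over 50% in size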
# TDP1 cell noCPT – qHTS for Inhibitors of human tyrosyl-DNA phosphodiesterase 1 (TDP1): qHTS in cells in absence of CPT; DT40 Tdp1-/- hTDP1 cells, no CPT, ATP luminescence, 48 h; Potency, µM (titrated, usually from 46.2 µM), inactives show top-dose activity change, negative = growth inhibition, most hits filed as inhibitors; 420,000 tested, 15% active; AID 686978, 2013; also: potency is read from the fitted curve at half-maximal effect; nearly all actives have a fitted effect of over 55% in size
#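 Camptothecin absent (DMSO only). Human TDP1-complemented DT40 knockout cells, 400 cells/well, 37 °C for minimum 48 hr; ATP measured via CellTiter-Glo, 30 min dark incubation, luminescence.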
# Active calls of the source: *; ? = inconclusive; · = no result shown; ! = not confirmed by another sample; [ ] = another dose, or the depositor's remark. Compounds with a hit are over-represented: about 21% of the library has one in this group of screens. Unless noted, calls follow the shape of the dose curve; as a rule, active = well fitted curve in the direction sought with a large enough effect; inconclusive = small, poorly fitted or top-dose-only effect, or another doubt; inactive = no such curve, though single readings can be large; an effect the other way counts as inactive or inconclusive. % is scaled to controls: 0 for no effect and ±100 for the full control effect.
SMILES,RORgamma inh,ELG1 repair inh,TDP1 cell CPT,IL1B secr inh,Gal4-VP16 FLuc,TDP1 cell noCPT
COc1ccc(NC(=O)Nc2ccc3c(c2)C(=O)N([C@H](C)CO)C[C@H](C)[C@@H](CN(C)Cc2ccc(Cl)c(Cl)c2)OCCCC[C@@H](C)O3)cc1,·,·,-16.9%,?,·,16.4µM*
CC(=O)c1ccc(N2CCN(c3ccc4cc(S(=O)(=O)N5CCCCC5)ccc4n3)CC2)cc1,·,·,?,·,·,3.66µM*
CCN(CC)c1ccc2c(cc1=O)[C@@H](NC)CCc1cc(OC)c(OC)c(OC)c1-2,-6.8%,?,1.16µM*,49.5,-6.6%,1.16µM*
COc1ccc(CN2Cc3cc(-c4ccc(OC)cc4)ccc3-n3nncc3C2)cc1,·,·,20.6µM*,-1.5,·,18.4µM*
Clc1cncc(N2CCNCC2)n1,2.1%,·,-4.8%,·,4.9%,-15.9%
O=C(CCl)Nc1sccc1C(=O)c1ccccc1,·,·,14.6µM*,-102.9*,·,?
CN(C)CCCCCCN(C)C (tested in a mixture with another compound),·,·,-6.0%,·,·,2.8%
CC1(C)CN=C(Nc2nc3ccccc3s2)S1,8.91µM*,?,-4.6%,-7.8,?,?
CCC1Nc2ncnc(N3CCN(c4ccccn4)CC3)c2N(Cc2ccc(Br)cc2)C1=O (stereo unspecified),·,-18.5%,?,?,·,?
C=C1C(C)C2C(Cc3ccccc3)NC(=O)C23OC(=O)/C=C/C(O)CCCC(C)C/C=C/C3C1O (stereo unspecified),·,·,1.46µM*,22.1,·,2.06µM*
CCCCC[C@@H]1CCCCC[C@@H](O)C[C@@H](O)[C@H](O)/C=C/C(=O)O1,·,·,-25.1%,-65.8*,·,?
CCOc1cc(C2NCc3ccccc3-n3cccc32)ccc1OC (stereo unspecified),11.2%,3.9%,-16.8%,?,-2.0%,-26.5%
COc1ccc(-c2coc3c(C(=O)Nc4cc(OC)c(OC)c(OC)c4)cccc23)c(C)c1,·,·,4.11µM*,-22.0,·,3.66µM*
O=C(Nc1cccc(Br)c1)c1c(O)c2c(n(Cc3ccccc3)c1=O)CCCC2,17.2%,-1.2%,3.8%,12.3,-1.4%,-4.6%
Cc1ccsc1-c1nc(CSCC(=O)N2CCC3(CC2)OCCO3)c(C)o1,17.7%,-15.9%,23.1µM*,-27.2,2.9%,16.4µM*
O=CNc1ccc(OP(=O)(Oc2ccccc2)Oc2ccccc2)cc1,-1.1%,-17.3%,-23.7%,-19.6,4.0%,-26.0%
C[C@@H]1OC=C2[C@@H](O)[C@H]3O[C@H]3C(=O)[C@@]23[C@H]1[C@H]1C2=C([C@@H](O)[C@H]4O[C@@H]4C2=O)[C@@H]3O[C@@H]1C,-43.7%[10 µM],·,·,·,27.9%[10 µM],·
ClCCN(CCCl)c1ccc(C=Cc2ccncn2)cc1,·,·,6.51µM*,?,·,9.2µM*
COc1cc2c(c(OC)c1O)-c1ccc(OC)c(=O)cc1C(NC(=O)C(F)(F)F)CC2 (stereo unspecified),·,·,0.103µM*,32.2,·,0.164µM*
Cc1ccc(C(=O)Nc2ccncc2)cc1S(=O)(=O)N1CCCCC1,·,·,23.1µM*,32.5,·,18.4µM*
COc1ccc(C(=O)N2CCC3(CC2)OCCO3)cc1,-1.9%,3.9%,-21.8%,1.0,0.8%,2.2%
S=P(N1CCOCC1)(N1CC1)N1CC1,·,·,5.17µM*,4.8,·,6.51µM*
CCOc1ccc(N(CC)S(=O)(=O)c2ccc3c(c2)oc(=O)n3C)cc1,?,-1.0%,?,18.4,8.3%,-28.5%
C[CH2][Hg][S]c1ccccc1C(=O)O,1.12µM*,·,0.411µM*,-112.3*,0.631µM*,0.581µM*
Cc1ccccc1CN1Cc2cnnn2-c2ccccc2C1C#N (stereo unspecified),·,·,2.59µM*,-102.4*,·,2.06µM*
SMILES,RORgamma inh,ELG1 repair inh,TDP1 cell CPT,IL1B secr inh,Gal4-VP16 FLuc,TDP1 cell noCPT
C=C[C@H]1CN2CC[C@H]1C[C@H]2c1[nH]c2ccccc2c1CCO,-14.5%,·,14.3%,·,-0.7%,-25.9%
CCOc1cc(/C=C2/C(=O)NC(=O)N(c3ccc(CC)cc3)C2=O)ccc1OC(=O)c1cccs1,-2.5%,-9.6%,-6.6%,3.0,-7.3%,29.1µM*
C[C@H]1CC[C@@H]2[C@@H](C)[C@H]3[C@H](C[C@H]4[C@@H]5CC=C6CC(O[C@@H]7O[C@H](CO)[C@H](O)[C@H](O[C@@H]8O[C@H](CO)[C@@H](O)[C@H](O)[C@H]8O)[C@H]7O[C@H]7O[C@@H](C)[C@H](O)[C@@H](O)[C@H]7O)CC[C@]6(C)[C@H]5CC[C@]34C)N2C1 (stereo partly specified),12.3%,·,?,·,-17.2%,?
CC12C=CC(=O)C=C1CC(O)C1C2CCC2(C)C1CCC2(C)O (stereo unspecified),·,·,6.1%,4.0,·,-13.3%
COC(=O)C1=C(c2ccc(S(C)(=O)=O)cc2)C[C@@H]2CC[C@H]1N2C(=O)N1CCCCC1,·,·,-27.1%,-4.1,·,-18.5%
CNC(C)Cc1ccc2c(c1)OCO2 (stereo unspecified),·,·,-26.3%[92.5 µM],·,·,-13.9%[92.5 µM]
C/C=C(\C)C(=O)N[C@@H](c1ccccc1)[C@@H](O)C(=O)O[C@H]1C[C@@]2(O)[C@@H](OC(=O)c3ccccc3)C3[C@](C)(C(=O)[C@H](O)C(=C1C)C2(C)C)[C@@H](O)C[C@H]1OC[C@@]31OC(C)=O (stereo partly specified),?,?,0.0461µM*,41.9,-26.4%,0.164µM*
C=CC[C@H](CC(=O)N(CCO)Cc1ccccc1)C(=O)NC[C@H](OC(=O)[C@@H](CC=C)CC(=O)OC(C)(C)C)c1ccccc1,·,20.6µM*,20.6µM*,-71.3*,·,23.1µM*
Cc1ccc(Cn2cc(C=O)c(-c3ccc(C)cc3)n2)cc1,?,?,?,-58.2*,28.8%,?
CCOC(=O)CC(SP(=S)(OC)OC)C(=O)OCC (stereo unspecified),-9.6%,·,0.0217µM*!,·,-1.2%,4.33µM*!
CCOC(=O)[C@]12Cc3ccccc3[C@H]1N(C(C)C)C(=O)c1cc(OC)ccc12,·,·,23.1µM*,-116.1*,·,14.6µM*
O=C1NC(=O)C2(Cc3c(nc4ccccn4c3=O)N3CCCCCC32)C(=O)N1Cc1ccccc1 (stereo unspecified),?,?,20.6µM*,1.0,-8.8%,23.1µM*
CCCCn1c(=O)c(C(=O)Nc2cnccn2)c(O)c2ccccc21,34.4%,?,2.91µM*,0.0,-14.4%,5.17µM*
Cc1cc([C@@H]2CCCN2C)on1,13.1%,·,·,·,3.4%,·
CCn1c(P(C)(=O)O)nc2cc(NC(=O)c3ccccc3F)ccc21,-18.0%,?,-2.4%,0.0,-0.3%,5.2%
CC(=O)c1ccc(NC(=O)CSc2nc(=O)cc(N)n2-c2ccccc2)cc1,4.9%,?,-11.4%,18.7,-1.9%,-1.0%

# Screening results from PubChem BioAssay.
